# Assay results published in the supplement of paper PMC10037445.
# Values joined by “and” are separate entries in the source; they are usually repeats but may differ in a detail not shown here. Equal entries are not always repeated. Over roughly 2,900 compounds, “NF-kB SEAP reporter activity, fold change vs agonist alone” has its median near 0.99; the highest 2% begin near 2.6. The full list was thinned out, with the highest values kept by preference.
# How the values were obtained:
# RAW-Dual [1] = assay: NF-kB SEAP reporter activity, fold change vs agonist alone; higher = enhanced NF-kB activity; conditions: library stock concentration (final ~1000-fold dilution): 10 mM
# In short: (§1)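 RAW-Dual macrophages were seeded in DMEM at 50,000 cells/well in 384-well plates, given 50 nL of library stock by pin tool, and given a PRR agonist 1 h later. Plates were held at 37 °C, 5% CO2 for 20 hours, after which supernatant was read for IRF by QuantiLuc luminescence and for NF-κB by QuantiBlue absorbance at 620 nm. Reporter activity is expressed as fold change over wells that received agonist alone. A well was called cytotoxic when IncuCyte confluency fell below 70% of agonist controls in both mask sets.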
# RAW-Dual [2] = assay: NF-kB SEAP reporter activity, fold change vs agonist alone; cytotoxicity flag (confluency mask): not cytotoxic; higher = enhanced NF-kB activity
# In short: as §1
# RAW-Dual [3] = assay: NF-kB SEAP reporter activity, fold change vs agonist alone; cytotoxicity flag (confluency mask): cytotoxic (confluency <70% of control); higher = enhanced NF-kB activity
# In short: as §1
# [4] = cytotoxicity flag (confluency mask): not cytotoxic, agonist: Imiquimod (TLR7) […]
# [5] = cytotoxicity flag (confluency mask): not cytotoxic, agonist: MPLA (TLR4) […]
# [6] = agonist: ODN 1826 (TLR9) 0.5 ug/mL
# [7] = agonist: Pam2CSK4 (TLR2/6) 0.1 ug/mL
# [8] = agonist: Pam3CSK4 (TLR2/1) 0.1 ug/mL
smiles,measurement,setting,value
CCOC(=O)NC1CCC2C(C1)CC1C(=O)OC(C)C1C2/C=C/c1ccc(-c2cccc(F)c2)cn1 (centres undefined),NF-kB SEAP reporter activity,RAW-Dual [1]; [4],0.145
same,NF-kB SEAP reporter activity,RAW-Dual [1]; [5],0.289
CCOC(=O)NC1CCC2C(C1)CC1C(=O)OC(C)C1C2/C=C/c1ccc(-c2cccc(F)c2)cn1 (centres undefined) (library stock concentration (final ~1000-fold dilution): 10 mM),NF-kB SEAP reporter activity,RAW-Dual [2]; agonist: LPS (TLR4) 0.1 ug/mL,0.824
same,NF-kB SEAP reporter activity,RAW-Dual [2]; [6],0.243
same,NF-kB SEAP reporter activity,RAW-Dual [2]; [7],0.212
same,NF-kB SEAP reporter activity,RAW-Dual [2]; [8],0.158
NC(=O)N1CCC(CC(=O)N2CCC(C3c4ncc(Br)cc4CCc4cc(Cl)cc(Br)c43)CC2)CC1 (centres undefined),NF-kB SEAP reporter activity,"RAW-Dual [1]; cytotoxicity flag (confluency mask): cytotoxic (confluency <70% of control), agonist: Imiquimod (TLR7) […]",0.614
same,NF-kB SEAP reporter activity,"RAW-Dual [1]; cytotoxicity flag (confluency mask): cytotoxic (confluency <70% of control), agonist: MPLA (TLR4) […]",0.603
NC(=O)N1CCC(CC(=O)N2CCC(C3c4ncc(Br)cc4CCc4cc(Cl)cc(Br)c43)CC2)CC1 (centres undefined) (library stock concentration (final ~1000-fold dilution): 10 mM),NF-kB SEAP reporter activity,RAW-Dual [3]; agonist: LPS (TLR4) 0.1 ug/mL,0.422
same,NF-kB SEAP reporter activity,RAW-Dual [3]; [6],0.347
same,NF-kB SEAP reporter activity,RAW-Dual [3]; [7],0.171
same,NF-kB SEAP reporter activity,RAW-Dual [3]; [8],0.223
Nc1ccccc1NC(=O)c1cnccn1,NF-kB SEAP reporter activity,RAW-Dual [1]; [4],0.997
same,NF-kB SEAP reporter activity,RAW-Dual [1]; [5],1.12
O=C(Nc1ccc(O)cc1)c1ccccc1O,NF-kB SEAP reporter activity,RAW-Dual [1]; [4],1.68
same,NF-kB SEAP reporter activity,RAW-Dual [1]; [5],1.24
CC(=O)Nc1ccc(C(=O)Nc2ccccc2N)cc1 (library stock concentration (final ~1000-fold dilution): 10 mM),NF-kB SEAP reporter activity,RAW-Dual [2]; agonist: LPS (TLR4) 0.1 ug/mL,2.28
same,NF-kB SEAP reporter activity,RAW-Dual [2]; [6],2.86
same,NF-kB SEAP reporter activity,RAW-Dual [2]; [7],0.724
same,NF-kB SEAP reporter activity,RAW-Dual [2]; [8],0.832
Nc1ccccc1NC(=O)c1cnccn1 (library stock concentration (final ~1000-fold dilution): 10 mM),NF-kB SEAP reporter activity,RAW-Dual [2]; agonist: LPS (TLR4) 0.1 ug/mL,1.4
same,NF-kB SEAP reporter activity,RAW-Dual [2]; [6],1.16
same,NF-kB SEAP reporter activity,RAW-Dual [2]; [7],0.443
same,NF-kB SEAP reporter activity,RAW-Dual [2]; [8],0.532
O=C(Nc1ccc(O)cc1)c1ccccc1O (library stock concentration (final ~1000-fold dilution): 10 mM),NF-kB SEAP reporter activity,RAW-Dual [2]; agonist: LPS (TLR4) 0.1 ug/mL,1.17
same,NF-kB SEAP reporter activity,RAW-Dual [2]; [6],1.93
same,NF-kB SEAP reporter activity,RAW-Dual [2]; [7],0.921
same,NF-kB SEAP reporter activity,RAW-Dual [2]; [8],1.04
CC(=O)Nc1ccc(C(=O)Nc2ccccc2N)cc1,NF-kB SEAP reporter activity,RAW-Dual [1]; [4],2.21
same,NF-kB SEAP reporter activity,RAW-Dual [1]; [5],1.74
CO/N=C(\C(=O)NC1C(=O)N2C(C(=O)O)=C(CSc3nnnn3C)CSC12)c1csc(N)n1.CO/N=C(\C(=O)NC1C(=O)N2C(C(=O)O)=C(CSc3nnnn3C)CSC12)c1csc(N)n1.Cl (centres undefined) (library stock concentration (final ~1000-fold dilution): 10 mM),NF-kB SEAP reporter activity,RAW-Dual [2]; agonist: LPS (TLR4) 0.1 ug/mL,0.999
same,NF-kB SEAP reporter activity,RAW-Dual [2]; [6],0.966
same,NF-kB SEAP reporter activity,RAW-Dual [2]; [7],1.14
same,NF-kB SEAP reporter activity,RAW-Dual [2]; [8],0.939
CO/N=C(\C(=O)NC1C(=O)N2C(C(=O)O)=C(CSc3nnnn3C)CSC12)c1csc(N)n1.CO/N=C(\C(=O)NC1C(=O)N2C(C(=O)O)=C(CSc3nnnn3C)CSC12)c1csc(N)n1.Cl (centres undefined),NF-kB SEAP reporter activity,RAW-Dual [1]; [5],1.06
Cl.Cl.N/C(=N\OCC(O)CN1CCCCC1)c1cccnc1 (centres undefined) (library stock concentration (final ~1000-fold dilution): 10 mM),NF-kB SEAP reporter activity,RAW-Dual [2]; agonist: LPS (TLR4) 0.1 ug/mL,1.1
same,NF-kB SEAP reporter activity,RAW-Dual [2]; [6],0.949
same,NF-kB SEAP reporter activity,RAW-Dual [2]; [7],1.15
same,NF-kB SEAP reporter activity,RAW-Dual [2]; [8],1.09
Cl.Cl.N/C(=N\OCC(O)CN1CCCCC1)c1cccnc1 (centres undefined),NF-kB SEAP reporter activity,RAW-Dual [1]; [4],0.94
same,NF-kB SEAP reporter activity,RAW-Dual [1]; [5],1.08
NC(CSC(c1ccccc1)(c1ccccc1)c1ccccc1)C(=O)O (centres undefined) (library stock concentration (final ~1000-fold dilution): 10 mM),NF-kB SEAP reporter activity,RAW-Dual [2]; agonist: LPS (TLR4) 0.1 ug/mL,0.775
same,NF-kB SEAP reporter activity,RAW-Dual [2]; [6],0.732
same,NF-kB SEAP reporter activity,RAW-Dual [2]; [7],0.699
same,NF-kB SEAP reporter activity,RAW-Dual [2]; [8],0.656
NC(CSC(c1ccccc1)(c1ccccc1)c1ccccc1)C(=O)O (centres undefined),NF-kB SEAP reporter activity,RAW-Dual [1]; [4],0.946
same,NF-kB SEAP reporter activity,RAW-Dual [1]; [5],0.976
CC(C)c1nc(N(C)S(C)(=O)=O)nc(-c2ccc(F)cc2)c1C=CC(O)CC(O)CC(=O)O (centres undefined),NF-kB SEAP reporter activity,RAW-Dual [1]; [4],0.909
same,NF-kB SEAP reporter activity,RAW-Dual [1]; [5],1.05
CC(C)c1nc(N(C)S(C)(=O)=O)nc(-c2ccc(F)cc2)c1/C=C/C(O)CC(O)CC(=O)O (centres undefined),NF-kB SEAP reporter activity,RAW-Dual [1]; [5],1.1
CC(C)c1nc(N(C)S(C)(=O)=O)nc(-c2ccc(F)cc2)c1/C=C/C(O)CC(O)CC(=O)O (centres undefined) (library stock concentration (final ~1000-fold dilution): 10 mM),NF-kB SEAP reporter activity,RAW-Dual [2]; agonist: LPS (TLR4) 0.1 ug/mL,0.973
same,NF-kB SEAP reporter activity,RAW-Dual [2]; [6],1.18
same,NF-kB SEAP reporter activity,RAW-Dual [2]; [7],1.21
same,NF-kB SEAP reporter activity,RAW-Dual [2]; [8],1.1
CC(C)c1c(C(=O)Nc2ccccc2)c(-c2ccccc2)c(-c2ccc(F)cc2)n1CCC(O)CC(O)CC(=O)O (centres undefined) (library stock concentration (final ~1000-fold dilution): 10 mM),NF-kB SEAP reporter activity,RAW-Dual [2]; agonist: LPS (TLR4) 0.1 ug/mL,1.85 and 2.93
same,NF-kB SEAP reporter activity,RAW-Dual [2]; [6],1.49 and 1.82
same,NF-kB SEAP reporter activity,RAW-Dual [2]; [7],1.03 and 1.49
same,NF-kB SEAP reporter activity,RAW-Dual [2]; [8],1.3 and 1.42
O=C(O)CC(O)CC(O)C=Cc1c(C2CC2)nc2ccccc2c1-c1ccc(F)cc1 (centres undefined),NF-kB SEAP reporter activity,RAW-Dual [1]; [4],2.52
same,NF-kB SEAP reporter activity,RAW-Dual [1]; [5],2.05
CC(C)n1c(C=CC(O)CC(O)CC(=O)O)c(-c2ccc(F)cc2)c2ccccc21 (centres undefined),NF-kB SEAP reporter activity,RAW-Dual [1]; [4],2.45
same,NF-kB SEAP reporter activity,RAW-Dual [1]; [5],2.14
O=C(O)CC(O)CC(O)C=Cc1c(C2CC2)nc2ccccc2c1-c1ccc(F)cc1 (centres undefined) (library stock concentration (final ~1000-fold dilution): 10 mM),NF-kB SEAP reporter activity,RAW-Dual [2]; agonist: LPS (TLR4) 0.1 ug/mL,3
same,NF-kB SEAP reporter activity,RAW-Dual [2]; [6],3
same,NF-kB SEAP reporter activity,RAW-Dual [2]; [7],2.4
same,NF-kB SEAP reporter activity,RAW-Dual [2]; [8],3.31
CC(C)n1c(C=CC(O)CC(O)CC(=O)O)c(-c2ccc(F)cc2)c2ccccc21 (centres undefined) (library stock concentration (final ~1000-fold dilution): 10 mM),NF-kB SEAP reporter activity,RAW-Dual [2]; agonist: LPS (TLR4) 0.1 ug/mL,3.64
same,NF-kB SEAP reporter activity,RAW-Dual [2]; [6],2.92
same,NF-kB SEAP reporter activity,RAW-Dual [2]; [7],2.13
same,NF-kB SEAP reporter activity,RAW-Dual [2]; [8],3.38
CC(C)c1nc(N(C)S(C)(=O)=O)nc(-c2ccc(F)cc2)c1C=CC(O)CC(O)CC(=O)O (centres undefined) (library stock concentration (final ~1000-fold dilution): 10 mM),NF-kB SEAP reporter activity,RAW-Dual [2]; agonist: LPS (TLR4) 0.1 ug/mL,1.43
same,NF-kB SEAP reporter activity,RAW-Dual [2]; [6],1.24
same,NF-kB SEAP reporter activity,RAW-Dual [2]; [7],1.01
same,NF-kB SEAP reporter activity,RAW-Dual [2]; [8],1.2
